Laboratory results from PubChem BioAssay AID1159580 (chemical genetic matrix, 2015).
Hit rate of the full screen: of about 5,500 compounds, about 2,000 (36%) were called active. Roughly 18% stayed inconclusive and do not appear here. Cut-off read from the data, not from the text of the source: active = normalized growth mostly below about 0.91 (no sharp cut-off); inconclusive = no clear call, values can overlap the other calls; inactive = mostly above about 0.92. This is one part of the list.

Assay: chemical genetic growth profiling, strain panel (AID 1159580);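 note: tested at 20 µM; growth read once vehicle control cultures reached saturation at 30 °C; 1 = growth at the plate median or of vehicle wells; lower values mean less growth of the strain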
Conditions: S. cerevisiae deletion strains, growth OD

Measured: normalized growth

CCC1OC(=O)[C@H](C)C(=O)[C@H](C)[C@@H](OC2O[C@H](C)C[C@H](N(C)C)[C@H]2O)[C@](C)(OC)C2(CCCn3cnc(-c4cccnc4)c3)C[C@@H](C)C(=O)[C@H](C)[C@H]3N(C2)C(=O)O[C@]13C (stereo partly drawn)
inactive: locus YAL013W, strain DEP1, active compounds read low 1 | locus YAL021C, strain ccr4, active compounds read low 0.973 | locus YAL026C, strain drs2, active compounds read low 0.976 | locus YAL030W, strain snc1, active compounds read low 0.981 | locus YBL061C, strain skt5, active compounds read low 0.98 | locus YBR009C, strain hhf1, active compounds read low 0.962 | locus YBR021W, strain FUR4, active compounds read low 1 | locus YBR023C, strain chs3, active compounds read low 0.998 | locus YBR171W, strain sec66, active compounds read low 0.984 | locus YBR229C, strain ROT2, active compounds read low 1 | locus YBR231C, strain swc5, active compounds read low 0.984 | locus YBR279W, strain paf1, active compounds read low 0.996 | locus YCL011C, strain gbp2, active compounds read low 0.981 | locus YCL016C, strain dcc1, active compounds read low 0.975 | locus YCL029C, strain bik1, active compounds read low 1 | locus YCL069W, strain vba3, active compounds read low 0.979 | locus YCR088W, strain abp1, active compounds read low 0.979 | locus YDL005C, strain med2, active compounds read low 0.989 | locus YDL035C, strain GPR1, active compounds read low 1.01 | locus YDL040C, strain nat1, active compounds read low 0.982 | locus YDL074C, strain BRE1, active compounds read low 1.02 | locus YDL101C, strain DUN1, active compounds read low 1.01 | locus YDL134C, strain PPH21, active compounds read low 1.01 | locus YDL185W, strain tfp1, active compounds read low 1.01 | locus YDL192W, strain arf1, active compounds read low 1.01 | locus YDR001C, strain nth1, active compounds read low 0.983 | locus YDR069C, strain doa4, active compounds read low 0.996 | locus YDR101C, strain arx1, active compounds read low 0.985 | locus YDR137W, strain rgp1, active compounds read low 0.937 | locus YDR150W, strain NUM1, active compounds read low 1.01 | locus YDR159W, strain sac3, active compounds read low 0.96 | locus YDR162C, strain NBP2, active compounds read low 1.02 | locus YDR195W, strain ref2 0.968 | locus YDR297W, strain sur2, active compounds read low 0.982 | locus YDR318W, strain mcm21, active compounds read low 1 | locus YDR334W, strain swr1, active compounds read low 0.977 | locus YDR335W, strain msn5, active compounds read low 0.976 | locus YDR388W, active compounds read low 1.01 | locus YDR392W, strain spt3, active compounds read low 0.936 | locus YDR502C, strain sam2, active compounds read low 0.991 | locus YEL003W, strain gim4, active compounds read low 0.958 | locus YEL037C, strain rad23, active compounds read low 0.975 | locus YEL061C, strain CIN8 (second series), active compounds read low 0.983 | locus YEL061C, strain CIN8, active compounds read low 1 | locus YER015W, strain faa2, active compounds read low 0.987 | locus YER016W, strain bim1, active compounds read low 0.992 | locus YER110C, active compounds read low 0.993 | locus YER111C, strain swi4, active compounds read low 0.964 | locus YER155C, strain BEM2 (second series), active compounds read low 1.02 | locus YER155C, strain BEM2, active compounds read low 1.01 | locus YER167W, strain BCK2, active compounds read low 1.01 | locus YFR010W, strain ubp6, active compounds read low 0.995 | locus YGL078C, strain dbp3, active compounds read low 1.01 | locus YGL086W, strain mad1, active compounds read low 0.995 | locus YGL167C, strain pmr1, active compounds read low 0.986 | locus YGL173C, strain kem1, active compounds read low 0.975 | locus YGL227W, strain vid30, active compounds read low 0.978 | locus YGL240W, strain doc1, active compounds read low 0.994 | locus YGL248W, strain PDE1, active compounds read low 1 | locus YGL253W, strain hxk2, active compounds read low 0.965 | locus YGR078C, strain PAC10, active compounds read low 1.03 | locus YGR135W, strain pre9, active compounds read low 0.993 | locus YGR229C, strain SMI1, active compounds read low 1.01 | locus YGR252W, strain gcn5, active compounds read low 0.965 | locus YHR013C, strain ard1, active compounds read low 0.96 | locus YHR027C, strain rpn1, active compounds read low 0.99 | locus YHR030C, strain SLT2, active compounds read low 0.999 | locus YHR079C, strain IRE1 (second series), active compounds read low 0.991 | locus YHR094C, strain hxt1, active compounds read low 1 | locus YHR129C, strain ARP1, active compounds read low 1 | locus YHR142W, strain chs7, active compounds read low 0.973 | locus YHR200W, strain rpn10, active compounds read low 1 | locus YIL066C, strain RNR3, active compounds read low 1.01 | locus YIL073C, strain SPO22, active compounds read low 0.991 | locus YIL125W, strain kgd1, active compounds read low 1 | locus YIR030C, strain dcg1, active compounds read low 0.999 | locus YJL092W, strain hpr5, active compounds read low 0.979 | locus YJL095W, strain BCK1 (second series), active compounds read low 0.995 | locus YJL095W, strain BCK1, active compounds read low 1 | locus YJL115W, strain asf1, active compounds read low 0.973 | locus YJL129C, strain trk1, active compounds read low 1.01 | locus YJL134W, strain LCB3, active compounds read low 1.01 | locus YJL154C, strain vps35, active compounds read low 0.977 | locus YJL164C, strain tpk1, active compounds read low 0.977 | locus YJL166W, strain qcr8, active compounds read low 0.998 | locus YJL168C, strain set2, active compounds read low 0.999 | locus YJL187C, strain SWE1 (second series), active compounds read low 0.999 | locus YJL187C, strain SWE1, active compounds read low 0.984
